35 compounds from PubChem BioAssay AID504708 (Sanford-Burnham Center for Chemical Genomics, 2011) can be followed below.

A word on the inhibition: it is the change of the read-out against control, counted positive when it falls.

SMILES strings stand for the structures. The list shows a part of the results. Calls of active or inactive are those of the source.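 The calls were made as follows: active = inhibition at or below a set negative limit, negative inhibition meaning the enzyme was activated; inactive = the rest.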

The target of the assay is Hexokinase HKDC1 (Homo sapiens) (UniProt Q2TB90). Description: compounds raising human HKDC1 activity – biochemical, single concentration, confirmation (AID 504708). To be noted: recombinant HKDC1, G6PDH/diaphorase resazurin fluorescence; at 20 µM; stronger effect = lower value. On the technique in general: Alamar Blue is a resazurin reagent that responds to reducing activity.
Hexokinase HKDC1 (Homo sapiens), sequence (Q2TB90 whole entry, looked up): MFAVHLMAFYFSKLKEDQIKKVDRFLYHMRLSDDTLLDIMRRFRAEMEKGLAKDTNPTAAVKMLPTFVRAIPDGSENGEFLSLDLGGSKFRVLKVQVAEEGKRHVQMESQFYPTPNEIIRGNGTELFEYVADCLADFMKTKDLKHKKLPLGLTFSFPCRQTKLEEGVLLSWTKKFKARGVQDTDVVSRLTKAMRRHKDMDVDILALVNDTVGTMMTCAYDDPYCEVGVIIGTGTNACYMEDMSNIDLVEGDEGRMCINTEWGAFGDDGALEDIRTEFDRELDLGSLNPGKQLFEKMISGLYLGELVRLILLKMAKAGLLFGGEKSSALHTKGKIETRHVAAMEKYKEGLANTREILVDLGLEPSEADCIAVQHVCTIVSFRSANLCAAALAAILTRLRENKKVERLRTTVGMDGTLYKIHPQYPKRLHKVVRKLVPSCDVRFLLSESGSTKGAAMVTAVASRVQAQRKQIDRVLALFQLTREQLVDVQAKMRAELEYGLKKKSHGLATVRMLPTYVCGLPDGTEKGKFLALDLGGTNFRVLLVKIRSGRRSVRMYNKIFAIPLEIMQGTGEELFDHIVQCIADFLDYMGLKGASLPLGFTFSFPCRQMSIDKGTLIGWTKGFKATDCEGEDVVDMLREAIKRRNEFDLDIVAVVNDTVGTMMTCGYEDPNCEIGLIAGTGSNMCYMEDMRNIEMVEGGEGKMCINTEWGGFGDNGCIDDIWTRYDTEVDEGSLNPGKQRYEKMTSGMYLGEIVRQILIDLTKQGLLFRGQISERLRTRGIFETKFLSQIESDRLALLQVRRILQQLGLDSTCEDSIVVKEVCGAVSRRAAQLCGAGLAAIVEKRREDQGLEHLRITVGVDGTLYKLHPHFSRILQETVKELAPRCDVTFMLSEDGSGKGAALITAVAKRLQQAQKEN
For `Cc1ccc(C(=O)O)cc1-c1ccc(/C=C2\SC(=O)N(CC(=O)Nc3ccc4c(c3)OCO4)C2=O)o1`, the inhibition is 13.9% (inactive).

For `Cc1ccc2oc(=O)c3cnn(CC(=O)N4CCCCCC4)c3c2c1`, the inhibition is -63.5% (active). As for `O=C(NC1=CC(=O)c2ccccc2C1=O)c1ccccc1`, the figure is 69.9% (inactive); as for `CN1c2ccc(C=O)c3c(C=O)ccc(c23)N(C)C1(C)C`, 61.2% (inactive).

Regarding `Cc1cc(C2=NNC(=Nc3ccc(S(=O)(=O)N4CCOCC4)cc3)SC2)c(C)n1CC1CCCO1` (stereo not given), the inhibition was -55.8% (active). Next, `CCOc1cc(/C=N/n2cnnc2)c(Br)cc1O`: 28.4% (inactive); `CCn1cc(C(=O)NCc2ccc3c(c2)OCO3)c2cc(OC)c(OC)cc2c1=O`: 45.9% (inactive); `O=c1[nH]c2ccccc2n2c(-c3ccccc3)nnc12`: 58.5% (inactive). Next, `Cc1ccc(Nc2nc(-c3sc(NC(=O)c4ccccc4)nc3C)cs2)cc1`: 12.1% (inactive); `COc1ccc2c(c1)c(=Cc1ccc(N(C)C)cc1)c1cc(-c3ccccc3)[n+](C)n12`: 31.2% (inactive). Turning to `O=S(=O)(Nc1ccc(O)c2ccccc12)c1ccc(OC(F)(F)F)cc1`, the inhibition was 19.8% (inactive).

As to `CCc1ccc2c(c1)C1(NN=C(c3ccccc3)S1)C(=O)N2` (stereo not given), the inhibition is -13.6% (inactive). As for `CC(=O)/C(=N\Nc1ccc(Cl)cc1Cl)Sc1cccc2cccnc12`, the figure is -44.8% (active); as for `O=C(CSc1n[nH]c(-c2cccnc2)n1)Nc1ccnc2ccccc12`, 46% (inactive); as for `O=C(CSc1cccc2cccnc12)N/N=C/c1cccnc1`, -46.6% (active). For `Clc1cccc(N=C2NN=C(c3ccc4c(c3)OCCO4)CS2)c1`, the inhibition was -99.6% (active). As for `COc1ccc(C(CCN(Cc2ccc(OC)c(OC)c2)C(=O)CCl)c2ccccc2)cc1` (stereo not given), the figure is 17.4% (inactive); as for `Nc1ccc2nc3c(=O)[nH]c(=S)[nH]c3nc2c1`, -3.17% (inactive). For `COC(=O)c1ccc(NCc2cc(O)ccc2O)cc1`, the inhibition was 65.1% (inactive).

For the compound `O=C1C(Cl)=C(Oc2ccccc2)C(=O)c2ccccc21`, the inhibition is 77.7% (inactive). Regarding `COc1ccc(NC(=O)CSc2ccc(-c3ccco3)nn2)c(OC)c1`, the inhibition is 70.8% (inactive).

`Cc1cc(C(=O)CCl)c(C)n1CC1COc2ccccc2O1` (stereo not given): the inhibition is 11% (inactive).

On to `COc1ccc(N(CC(=O)N/N=C/c2cccc3c2OCCO3)S(=O)(=O)c2ccc(NC(C)=O)cc2)cc1`, for which the inhibition is 19.1% (inactive). As for `CCOC(=O)C1=C(c2ccc(OC)cc2)C(=O)c2ccccc2C1=O`, the figure is 75% (inactive); as for `O=c1ccc2c(-c3ccccc3S(=O)(=O)O)c3ccc(O)c(O)c3oc-2c1O`, 14.4% (inactive); as for `COCCNC(=O)Nc1ccc2nc(-c3ccco3)c(-c3ccco3)nc2c1`, -20.8% (inactive). Next, `Cc1ccc(N(Cc2cc(=O)[nH]c3ccccc23)C(=O)CCl)cc1`: 34.5% (inactive); `CCC(=C/c1sc2ccc3ccccc3c2[n+]1C)/C=C1\Sc2ccc3ccccc3c2N1C`: 24.1% (inactive); `CC(=O)N(C1=C(Cl)C(=O)c2ccccc2C1=O)c1ccc(C(=O)O)cc1`: 64.4% (inactive). As for `O=C(c1cccnc1)N(c1cc2sc(=O)oc2c2ccccc12)S(=O)(=O)c1ccccc1`, the figure is -5% (inactive); as for `CC(C)(C)Nc1c(N)c(=O)oc2ccccc12`, -27.1% (inactive); as for `O=C(Nc1ccccc1Cl)/C(Cl)=C(\Cl)S(=O)c1ccccc1` (stereo not given), -5.2% (inactive). For `C[N+](C)(CCCCCC[N+](C)(C)CCCN1C(=O)c2cccc3cccc(c23)C1=O)CCCN1C(=O)c2cccc3cccc(c23)C1=O`, the inhibition is -82% (active). As for `CCOC(=O)CSc1nc2ccc(C)cc2n2cnnc12`, the figure is 63.8% (inactive). As for `CCCc1nc2oc3c(OCC)ncnc3c2c2c1COC(C)(C)C2`, the figure is 14.9% (inactive).
